# Measured values reported in PubChem BioAssay (NCATS).
# Several values for one entry are separate records, joined by “and”; a condition that tells them apart may be missing. Equal entries are not always repeated. Results filed as inconclusive are left out. Where a call stands in place of a potency, no number is given. Some compounds were tested as several samples or in several runs, with calls that do not always agree. Activity calls are given as the source filed them. Unless noted, calls follow the shape of the dose curve; as a rule, active = well fitted curve in the direction sought with a large enough effect; inconclusive = small, poorly fitted or top-dose-only effect, or another doubt; inactive = no such curve, though single readings can be large; an effect the other way counts as inactive or inconclusive.
# Tests used:
# [1] = Primary qHTS for small molecule stabilizers of the endoplasmic reticulum resident proteome: Secreted ER Calcium Modulated Protein (SERCaMP) assay (AID 1508630); conditions: SH-SY5Y GLuc-SERCaMP (Gaussia luciferase released on ER calcium loss) secretion, thapsigargin, luminescence; series mostly up to 38.4 µM
# Procedure, shortened: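 The SH-SY5Y reporter protocol was run at 3 concentrations up to 38.3 uM (primary) or 11 concentrations (follow-up): 16 h compound, 100 nM thapsigargin for 4 h, then extracellular luciferase luminescence.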
# [2] = molecular target: Cytochrome P450 2D6 (Homo sapiens) (UniProt P10635); experiment: Cytochrome P450 family 2 subfamily D member 6 (CYP2D6) small molecule antagonists: luciferase biochemical (cell-free) qHTS assay (AID 1645840; active = well fitted curve in the direction sought with a large enough effect in the repeat runs; an effect the other way counts as inactive or inconclusive; also: nearly all actives have a fitted effect of over 55% in size; also: potency is read from the fitted curve at half-maximal effect); conditions: P450-Glo CYP2D6 enzyme, luciferin luminescence, 1 h; series mostly up to 57.4 µM
# Procedure, shortened: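 P450-Glo CYP2D6 system: proluciferin substrate converted by enzyme to luciferin, read by luminescence proportional to activity. Enzyme-substrate mix with compound 10 min at room temperature, then NADPH regeneration 1 h before detection reagent.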
# [3] = molecular target: Papain (Carica papaya) (UniProt P00784); experiment: Primary qHTS assay for inhibitors of the protease papain (AID 1645873); conditions: papain Z-FR-AMC cleavage, AMC fluorescence; series mostly up to 49.8 µM;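 also: papain turnover of Z-FR-AMC read as the AMC fluorescence gain over 10 min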; also: potency is read from the fitted curve at half-maximal effect
# [4] = molecular target: Cytochrome P450 2C9 (Homo sapiens) (UniProt P11712); experiment: Cytochrome P450 family 2 subfamily C member 9 (CYP2C9) small molecule antagonists: luciferase biochemical (cell-free) qHTS assay (AID 1645842; active = well fitted curve in the direction sought with a large enough effect in the repeat runs; an effect the other way counts as inactive or inconclusive; also: nearly all actives have a fitted effect of over 55% in size; also: potency is read from the fitted curve at half-maximal effect); conditions: P450-Glo CYP2C9 enzyme assay, luciferin luminescence; series mostly up to 57.4 µM
# Procedure, shortened: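 P450-Glo CYP2C9 system: proluciferin substrate with enzyme in mix containing 0.4% BSA, 10 min at room temperature, then NADPH regeneration solution added and incubated 1 h at 37C. Detection reagent stopped reaction; luminescence read after 20 min as RLU.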
# [5] = molecular target: Cytochrome P450 3A4 (Homo sapiens) (UniProt P08684); experiment: Cytochrome P450 family 3 subfamily A member 4 (CYP3A4) small molecule antagonists: luciferase qHTS assay (AID 1645841; active = well fitted curve in the direction sought with a large enough effect in the repeat runs; an effect the other way counts as inactive or inconclusive; also: nearly all actives have a fitted effect of over 45% in size); conditions: P450-Glo CYP3A4 enzyme assay, luciferin luminescence; series mostly up to 57.4 µM
# Procedure, shortened: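 P450-Glo CYP3A4 enzyme with proluciferin substrate preincubated 10 min with compound at room temperature, then NADPH regeneration 1 h. Luciferin detection reagent added for 20 min; luminescence recorded. Ketoconazole positive control.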
# [6] = A High-Content qHTS Against Drug Library for the Identification of Small Molecules that Inhibit DYT1 Early Onset Primary Dystonia-Associated Cell Pathology (AID 1645839; calls by dose curve); conditions: HEK293 Flp-In EGFP-delE TorsinA, punctate imaging, 48 h; series mostly up to 46.1 µM
# Procedure, shortened: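 Cells were seeded and left for 24 h, then dosed with compound alongside tetracycline induction of mutant EGFP-TorsinA. They were incubated for 48 h, fixed in 4% paraformaldehyde, permeabilized and imaged for mislocalization (%pathology) and cell count.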
# Sequence of Cytochrome P450 2C9 (Homo sapiens) (P11712 whole entry, looked up): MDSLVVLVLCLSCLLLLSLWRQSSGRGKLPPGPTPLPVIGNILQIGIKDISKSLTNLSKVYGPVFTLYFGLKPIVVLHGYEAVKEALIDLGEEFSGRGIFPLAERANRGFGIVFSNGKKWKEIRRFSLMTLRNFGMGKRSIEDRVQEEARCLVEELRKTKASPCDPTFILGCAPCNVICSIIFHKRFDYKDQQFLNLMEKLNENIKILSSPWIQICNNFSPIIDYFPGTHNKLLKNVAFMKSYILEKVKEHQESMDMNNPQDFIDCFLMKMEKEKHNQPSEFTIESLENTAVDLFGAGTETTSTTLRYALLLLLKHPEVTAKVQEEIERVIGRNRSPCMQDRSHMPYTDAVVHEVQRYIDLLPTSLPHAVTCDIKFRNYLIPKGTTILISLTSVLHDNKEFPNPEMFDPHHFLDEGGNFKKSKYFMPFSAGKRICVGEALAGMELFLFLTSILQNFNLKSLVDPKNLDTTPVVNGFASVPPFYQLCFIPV
# Sequence of Papain (Carica papaya) (P00784 whole entry, looked up): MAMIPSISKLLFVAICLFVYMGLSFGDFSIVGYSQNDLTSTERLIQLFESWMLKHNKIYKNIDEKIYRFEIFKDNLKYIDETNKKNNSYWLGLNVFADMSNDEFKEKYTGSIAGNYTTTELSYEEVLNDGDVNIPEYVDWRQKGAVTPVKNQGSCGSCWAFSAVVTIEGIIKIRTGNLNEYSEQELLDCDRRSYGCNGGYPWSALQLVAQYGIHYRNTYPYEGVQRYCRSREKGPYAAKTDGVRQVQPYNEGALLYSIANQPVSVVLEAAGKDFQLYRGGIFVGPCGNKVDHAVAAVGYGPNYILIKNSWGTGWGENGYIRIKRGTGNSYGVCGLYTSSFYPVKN
# Sequence of Cytochrome P450 2D6 (Homo sapiens) (P10635 whole entry, looked up): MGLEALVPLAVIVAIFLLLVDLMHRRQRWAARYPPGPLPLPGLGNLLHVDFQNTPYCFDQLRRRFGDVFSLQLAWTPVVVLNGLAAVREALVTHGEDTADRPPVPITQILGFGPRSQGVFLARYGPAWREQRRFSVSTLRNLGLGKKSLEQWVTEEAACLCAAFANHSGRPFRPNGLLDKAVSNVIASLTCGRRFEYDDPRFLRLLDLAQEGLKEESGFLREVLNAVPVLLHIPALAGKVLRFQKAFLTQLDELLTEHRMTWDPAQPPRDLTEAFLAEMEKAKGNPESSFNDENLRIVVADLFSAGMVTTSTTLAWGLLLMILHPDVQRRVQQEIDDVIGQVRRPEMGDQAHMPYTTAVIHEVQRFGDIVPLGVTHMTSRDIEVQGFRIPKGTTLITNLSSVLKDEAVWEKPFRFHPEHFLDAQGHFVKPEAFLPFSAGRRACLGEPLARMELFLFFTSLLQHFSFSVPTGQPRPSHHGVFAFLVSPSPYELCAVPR
# Sequence of Cytochrome P450 3A4 (Homo sapiens) (P08684 whole entry, looked up): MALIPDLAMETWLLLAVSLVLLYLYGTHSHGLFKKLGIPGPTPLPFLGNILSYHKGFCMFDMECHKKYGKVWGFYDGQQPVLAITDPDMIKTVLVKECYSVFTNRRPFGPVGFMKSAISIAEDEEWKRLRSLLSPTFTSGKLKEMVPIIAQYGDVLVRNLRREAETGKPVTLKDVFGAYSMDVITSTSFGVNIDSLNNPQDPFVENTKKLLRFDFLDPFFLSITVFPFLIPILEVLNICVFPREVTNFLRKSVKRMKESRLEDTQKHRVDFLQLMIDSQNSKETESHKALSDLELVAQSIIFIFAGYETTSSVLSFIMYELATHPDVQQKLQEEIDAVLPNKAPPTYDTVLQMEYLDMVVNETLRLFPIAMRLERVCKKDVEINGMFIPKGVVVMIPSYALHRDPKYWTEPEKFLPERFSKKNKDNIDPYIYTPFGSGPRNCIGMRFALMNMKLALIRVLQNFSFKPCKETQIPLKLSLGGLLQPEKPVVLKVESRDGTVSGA
compound,measurement,setting,value
NC(=NCc1ccccc1)NC(=O)c1nc(Cl)c(N)nc1N,Potency,[1],inactive
same,Potency,[2],5.35 µM (active)
same,Potency,[3],31.6 µM (active)
NCCCCNCCCN,Potency,[1],inactive
same,Potency,[3],inactive
Clc1ccc2c(N3CCN(CCCN4CCN(c5ccnc6cc(Cl)ccc56)CC4)CC3)ccnc2c1,Potency,[1],inactive
same,Potency,[3],inactive
COc1cc(C(C)=O)ccc1OCCCN1CCC(c2noc3cc(F)ccc23)CC1,Potency,[1],inactive
same,Potency,[2],5.49 µM (active)
same,Potency,[4],inactive
C[C@@H](c1ncncc1F)[C@](O)(Cn1cncn1)c1ccc(F)cc1F,Potency,[1],inactive
same,Potency,[2],inactive
same,Potency,[3],inactive
CCCS(=O)c1ccc2nc(NC(=O)OC)[nH]c2c1 (stereo not given),Potency,[1],inactive
same,outcome,[5],inactive
same,Potency,[4],inactive
O=C1c2ccccc2-c2n[nH]c3cccc1c23,Potency,[1],inactive
same,Potency,[3],inactive
Cc1ccc(NC(=O)c2ccc(CN3CCN(C)CC3)cc2)cc1Nc1nccc(-c2cccnc2)n1,Potency,[1],inactive
same,Potency,[2],inactive
same,Potency,[4],inactive and 23.9 µM (active)
CCOC(=O)C(C)Oc1cccc2c(=O)n(CC(=O)Nc3ccc4c(c3)OCCO4)ccc12 (stereo not given),Potency,[1],inactive
same,Potency,[3],inactive
Nc1nc(OCc2ccccc2)c2[nH]cnc2n1,Potency,[1],inactive
same,Potency,[3],inactive
O=C(NCCO[N+](=O)[O-])c1cccnc1,Potency,[6],inactive
same,Potency,[2],inactive
same,Potency,[4],inactive
Clc1ccc(C(Cn2ccnc2)OCc2ccsc2Cl)c(Cl)c1 (stereo not given),Potency,[2],0.692 µM (active)
same,Potency,[4],0.0692 µM (active)
Cc1ccc(S(=O)(=O)NC(=O)NN2CC3CCCC3C2)cc1 (stereo not given),Potency,[6],inactive
same,Potency,[2],inactive
same,Potency,[4],inactive
O=Nc1c(-c2c(O)[nH]c3cc(Br)ccc23)[nH]c2ccccc12,Potency,[2],21.3 µM (active)
same,Potency,[3],inactive
